Bioassay records: PubChem, National Center for Advancing Translational Sciences (NCATS)
This is a sample that favours compounds with a hit; in the whole collection about 7.3% have one here.
SMN2 splice enh: qHTS Assay for Enhancers of SMN2 Splice Variant Expression; HEK293 SMN2-luciferase splicing reporter, luminescence, 30-36 h; Potency, µM (titrated, usually from 46.1 µM), for the others: at the top dose activity change, positive = activation, hits mostly activators; 210,000 compounds, 2.8% hits; note: % of control where 0% means no effect; nearly all actives have a fitted effect of over 55% in size
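qHTS luciferase splicing reporter: luminescence rises when SMN2 exon 7 is included in transfected HEK293 cells. Compound exposure lasted 30-36 h at 37C, with 4.5 mM final sodium butyrate as control, followed by a ONE-Glo read.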
KinaseGlo FLuc: Counterscreen for Luciferase (Kinase-Glo TM) Inhibition; Luciferin 4-monooxygenase (Photuris pensylvanica), Q27757; 200,000 compounds, 0.28% hits; Kinase-Glo luciferase, ATP luminescence, 8 min; Potency, µM (doses to about 38.3 µM), inactives show top-dose activity change, negative = inhibition, usual class: inhibitors; note: % is set by controls: 0 for no effect and ±100 for the full control effect; nearly all actives have a fitted effect of over 60% in size
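Recombinant Kinase-Glo luciferase, 10 uM ATP (linear range), luciferin; imidazole pH 7.2 / KCl / MgCl2 / Tween / BSA buffer; 8 min RT; luminescence.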
Rab9 prom act: qHTS Assay for Rab9 Promoter Activators | Huh7 Rab9 promoter-luciferase reporter, luminescence, 24 h | Potency, µM (series often up to 9.22 µM), for inactives: at the top dose activation, negative = inhibition, most hits filed as activators | 320,000 compounds, 2.8% hits; note: % of control where 0% means no effect; nearly all actives have a fitted effect of over 60% in size
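Luminescence read-out: Huh7 cells stably expressing Rab9-luciferase, treated 24 h with compound at 37 °C, then lysed with luciferase reagent for 10 min at ambient before reading.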
FLuc modulator: qHTS profiling assay for firefly luciferase inhibitor/activator using purifed enzyme and Km concentrations of substrates (counterscreen for miR-21 project). Luciferin 4-monooxygenase (Photinus pyralis), P08659. purified FLuc, Km substrates, luminescence inhibition. Potency, µM (series often up to 57.5 µM), for the others: top-dose activity change, negative = inhibition, most hits filed as inhibitors. 360,000 compounds, 6.9% hits. AID 588342, 2011;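 note: plate controls were vehicle for no effect and reference inhibitor for full effect; nearly all actives have a fitted effect of over 55% in size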
Target sequence (P08659 whole entry, looked up): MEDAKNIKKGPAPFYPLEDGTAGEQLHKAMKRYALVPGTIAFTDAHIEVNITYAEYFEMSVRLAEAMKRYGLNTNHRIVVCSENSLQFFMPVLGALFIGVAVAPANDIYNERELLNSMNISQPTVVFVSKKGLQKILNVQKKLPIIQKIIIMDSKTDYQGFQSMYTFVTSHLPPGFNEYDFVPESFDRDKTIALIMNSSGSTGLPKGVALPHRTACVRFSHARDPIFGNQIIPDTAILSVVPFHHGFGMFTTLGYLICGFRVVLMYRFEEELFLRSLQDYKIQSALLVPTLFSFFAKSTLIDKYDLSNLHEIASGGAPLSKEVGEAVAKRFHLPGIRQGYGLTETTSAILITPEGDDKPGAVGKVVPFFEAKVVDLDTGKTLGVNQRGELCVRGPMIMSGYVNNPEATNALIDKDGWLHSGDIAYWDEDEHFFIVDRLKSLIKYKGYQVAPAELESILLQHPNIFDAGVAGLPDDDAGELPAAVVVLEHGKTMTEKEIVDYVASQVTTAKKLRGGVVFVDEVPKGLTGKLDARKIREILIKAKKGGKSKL
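Biochemical qHTS of compounds, final roughly 60 µM downward over six points, against 10 nM purified firefly luciferase using Km concentrations of substrates (10 uM D-luciferin, 10 uM ATP) in Tris acetate pH 7.5 buffer; luminescence output.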
NPC1 prom act: qHTS Assay for NPC1 Promoter Activators. Huh7 NPC1 promoter luciferase reporter, 24 h. Potency, µM (doses to about 9.22 µM), for inactives: at the highest dose activation, most hits filed as activators. 320,000 compounds, 2.4% hits. AID 485313, 2010; note: % of control where 0% means no effect; nearly all actives have a fitted effect of over 60% in size
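Huh7 cells stably carrying NPC1 promoter–luciferase, plated in Opti-MEM with 10% FBS for 2 h, were exposed to compound in DMSO for 24 h at 37 °C; luciferase reagent was added for 10 min and luminescence read.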
* hit, by the source's call; u = inconclusive; x = not tested or not shown; [ ] = remark or other dose. Calls come from the whole dose curve; as a rule, active = well fitted curve in the direction sought with a large enough effect; inconclusive = small, poorly fitted or top-dose-only effect, or another doubt; inactive = no such curve, though single readings can be large; an effect the other way counts as inactive or inconclusive. Potency is the fitted concentration of half-maximal effect.

SMILES	SMN2 splice enh	KinaseGlo FLuc	Rab9 prom act	FLuc modulator	NPC1 prom act
CCC(CC)C(=O)Nc1cccc(C(=O)Nc2nccs2)c1	-25.1%	1.4%	-2.2%	0.0%	-3.8%
CCOC(=O)c1sc(Nc2ccc(OCC)cc2)nc1C	x	-1.2%	-1.3%	u	-1.6%
CC(C)n1cnc2cc(NC(=O)c3ccco3)ccc21	x	x	1.78µM*	10.7µM*	1.12µM*
Cc1ccc(C(=O)NCc2ccc(N(C)C)cc2)cc1NC(=O)c1nsc2ccccc12	x	x	x	-12.9%	x
Cc1cccc(C(=O)Oc2ccc(/C=N/NC(=O)c3ccccc3O)cc2)c1	4.9%[1.84 µM]	-7.5%	26.5%	13.5µM*	17.0%
COc1ccc(-c2cc3nc4c(c(=O)n3[nH]2)CCC4)cc1	10µM*	-12.2%	2.82µM*	4.26µM*	u
COC(=O)N/N=C/c1ccc(OCCSc2ccc(Cl)cc2)c(OC)c1	6.3%	1.5%	-5.2%	-0.7%	-3.5%
Cc1ccc(C(=O)CC(c2cccs2)S(=O)(=O)c2ccc(C)cc2)cc1 (centres undefined)	22.1%	-4.8%	u	1.35µM*	27.8%
COc1ccc(-c2cc(C(F)(F)F)c(C#N)c(SCC(=O)Nc3ccc(F)cc3)n2)cc1	4.7%	x	x	-0.7%	x
Cc1cc(Cl)cc2c(N=Nc3ccccc3C(=O)O)c(O)[nH]c12	x	x	u	12µM*	u
c1c2c(cc3sc(N4CCOCC4)nc13)OCCO2	1.12µM*	u	0.501µM*	0.953µM*	0.398µM*
O=C(/C=C/c1ccc2c(c1)OCO2)Nc1nncs1	x	x	2µM*	2.13µM*	2.24µM*
O=C(N/N=C/c1cn(-c2cccs2)nc1-c1ccccc1)c1ccccc1Br	u	1.2%	8.2%	6.75µM*	7.1%
Cc1nnc(N/N=C/c2cccc(OCc3ccc(Cl)c(Cl)c3)c2)n1N	3.8%[1.84 µM]	-1.8%	u	16.9µM*	20.7%
Cc1ccc(/C=C(\C#N)C(=O)NCC2CCCO2)o1 (centres undefined)	u	1.4%	17.0%	-15.2%	12.6%
COc1ccccc1C(=O)Nc1ccc(C(=O)O)cc1	9.1%	1.2%	-0.9%	-12.7%	0.4%
CC(=O)N1N=C(c2ccc(C)cc2)OC1c1ccc(C(C)C)cc1 (centres undefined)	u	-7.4%	2.51µM*	3.01µM*	2.51µM*
C=CCn1c(-c2ccc(C)cc2)nc2ccccc21	-21.6%	5.5%	17.7%	10.7µM*	10.6%
COc1ccccc1N/N=C1\COC(C)(C)CC1=O	x	x	29.0%	u	23.3%
Fc1ccc(-c2nnn3c2nc(NCc2ccccc2)c2ccccc23)cc1	-1.0%	x	-3.7%	3.7%	4.6%
FB(F)F	24.6%	x	x	x	x
CC(C)(C)c1ccc(O)c(CN(Cc2cc(C(C)(C)C)ccc2O)C2CCCCC2)c1	-8.0%[9.22 µM]	-4.9%[7.66 µM]	x	x	x
Cc1cc2nc3c(c(=O)n2[nH]1)CCCC3	26.5%	-0.1%	1.2%	-1.4%	0.3%
COc1ccccc1CNC(=O)Cn1cc2c(n1)-c1c(oc(C(=O)N3CCOCC3)c1C)CC2	x	x	x	-0.3%	x
COc1ccc2oc(C(=O)NCCc3ccccc3)c(C)c2c1	x	x	u	u	0.447µM*
SMILES	SMN2 splice enh	KinaseGlo FLuc	Rab9 prom act	FLuc modulator	NPC1 prom act
COc1cccc(-c2nc(SCC(=O)Nc3ccc4c(c3)OCCO4)c(-c3ccc(C)cc3)[nH]2)c1	-24.2%	x	x	-8.5%	x
O=C(O)c1ccccc1OCc1nc2ccccc2s1	x	x	10.8%	3.79µM*	u
CCOC(=O)c1cc2ccc3ccccc3c2oc1=O	x	x	0.1%	-14.8%	-9.8%
O=S(=O)(Nc1ccccc1O)c1cccc2cccnc12	x	1.5%	-13.3%	-20.1%	-1.7%
CCN(CC1CCCO1)C(=O)c1cc(COc2cc(C)c(Cl)c(C)c2)on1 (centres undefined)	x	x	2.24µM*	13.5µM*	3.16µM*
COc1ccc(CN(CCC(c2ccc3c(c2)OCO3)c2ccccc2OC)C(C)=O)cc1 (centres undefined)	-21.2%	x	x	-19.5%	x
Cc1ccc(S(=O)(=O)N(CC(=O)O)c2ccc(Cl)cc2)cc1	x	1.6%	x	x	x
Cc1ccc([N+](=O)[O-])cc1S(=O)(=O)Nc1ccc(-c2ccc(N3CCOCC3)nn2)cc1	x	x	1.7%	u	2.7%
Cc1ccc(-c2cn(-c3ccccc3)c(=S)[nH]2)cc1C	x	x	0.126µM*	12µM*	1.12µM*
Nc1ccc(-c2nc3ccc(C(=O)O)cc3s2)cc1	x	-14.7%	-43.0%	0.213µM*	-38.9%
CC(C)C[C@@H](CC(=O)N[C@@H](CCC(=O)O)CC(=O)O)NC(=O)[C@@H]1CNCC[C@H]1NC(=O)C[C@@H](NC(=O)C[C@H](CO)NC(=O)[C@@H]1CCCC[C@H]1N)C(C)C	0.7%	-2.3%	x	x	x
COc1ccccc1N1CCN(C(=O)Cc2c(C(=O)O)c(C)cn2C)CC1	x	x	x	-0.2%	x
N#Cc1ccsc1NC(=O)COC(=O)c1ccc(NC(N)=O)cc1	12.6µM*	-2.5%	u	5.36µM*	1.12µM*
COc1ccc(OC)c(N=C2C(=O)Nc3ccccc32)c1	u	-1.5%	7.9%	-16.9%	6.9%
CC(C)(C)c1ccc(/C=C/C(=O)Nc2ccc3c(c2)OCCO3)cc1	-86.3%	-1.4%	-33.0%[46.1 µM]	x	-27.8%[46.1 µM]
Cc1nnc(SCC(=O)Nc2cc(S(=O)(=O)N3CCCC3)ccc2Cl)s1	x	x	3.3%	-4.8%	-0.6%
Cc1c(CC(=O)O)c(=O)oc2c(C)c3occ(-c4ccccc4)c3cc12	x	x	2.8%	-8.8%	-2.8%
O=C(N/N=C/c1c(Cl)cccc1Cl)c1ccc(F)cc1	-4.2%	-0.3%	19.8%	u	11.8%
Cc1cc(C)cc(OCCSc2nc3ccc(NC(=O)c4ccc5c(c4)OCO5)cc3s2)c1	x	x	x	1.0%	x
O=C(Nc1cn(-c2ccccc2)nc1-c1cccs1)c1ccco1	2.1%	14.5%	-6.6%	16.9µM*	12.6%
CC1(C)OC(=O)C(=CNc2cccc(C(=O)O)c2)C(=O)O1	-0.3%	0.8%	u	15.1µM*	24.2%
CCOc1ccc(N=C2NC(=O)S/C2=C\c2ccc(N(C)C)cc2)cc1	11.2µM*	-2.7%	u	12µM*	4.47µM*
COc1ccc(-c2nnc(-c3ccc(N(C)C)cc3)o2)cc1	25.0%	0.7%	x	2.13µM*	x
Cc1ccc(CN2c3ccccc3-c3nc(SCC(=O)Nc4c(C)cc(C)cc4C)ncc3S2(=O)=O)cc1	x	x	x	3.2%	x
Cc1nc2ccc(S(=O)(=O)NC(CC(C)C)C(=O)NCc3ccc(Cl)cc3)cc2s1 (centres undefined)	-9.3%	x	x	-2.3%	x
SMILES	SMN2 splice enh	KinaseGlo FLuc	Rab9 prom act	FLuc modulator	NPC1 prom act
Cc1ccc(NC(=O)CSc2nnc(-c3cccnc3)n2-c2ccc(C)cc2)cc1	11.4%	-2.6%	-0.9%	0.7%	-0.8%
Cc1nc2cc(-c3ccccc3)ccc2o1	-12.4%	-8.0%	2.1%	12µM*	7.7%
CCOC(=O)c1cc2cc3ccccc3cc2[nH]1	3.16µM*	1.1%	2.51µM*	u	2.24µM*
O=C(/C=C/c1ccccc1)NC1CCSC1=O (centres undefined)	15.8µM*	-4.9%	21.3%	u	24.8%
O=c1c2ccccc2oc2cc(-c3ccc(CN4CCOCC4)cc3)ccc12	x	x	u	6.75µM*	2.24µM*
CCc1cccc(C)c1NC(=O)Cn1cc2c(n1)CCCC2	-18.1%	x	x	-0.7%	x
CCc1ccc(O)c(-c2cc(C(=O)Nc3cccnc3)[nH]n2)c1	x	x	2.24µM*	10.7µM*	1.58µM*
